# According to PubChem BioAssay AID624202 (National Center for Advancing Translational Sciences (NCATS), 2012):
# The whole screen tested about 380,000 compounds, of which about 4,000 (1.1%) were called active. Another 3% or so got no clear call; they are omitted. The call rests on the fitted dose curve; in most records, active means well fitted activation curve with a large enough effect; inconclusive means small, poorly fitted or top-dose-only effect; inactive means no such curve, though single readings can be large or run the other way. The list comes from a sample in which actives are over-represented; it also holds similar structures and randomly drawn compounds.
# Test: qHTS Assay to Identify Small Molecule Activators of BRCA1 Expression; further: nearly all actives have a fitted effect of over 80% in size
# Settings: MCF7-BRCA1-FFLuc reporter, luminescence, 48 h; series mostly up to 46.1 µM; activation: at the top concentration
# Method in brief: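 MCF7-BRCA1-FFLuc, 2000 cells/well; 2 h attach, 37 °C/5% CO2; compound 48 h; luciferase substrate 15 min; luminescence end-point. Norm. to genistein 10 microM max activation and DMSO; concentration-response curves fitted.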
# Potency means the concentration at half of the fitted maximal effect.
Structure (SMILES),activation,Potency
CCn1cc2nc(SCc3cccc(F)c3)n(CCc3ccccc3)c(=O)c2n1,-31.5% (inactive),–
C=CCNC(=O)c1ccccc1SCc1c(C)noc1C,-1.61% (inactive),–
Cc1ccc(S(=O)(=O)n2nc(C)c(S(=O)(=O)N3CCCCCC3)c2C)cc1,1.48% (inactive),–
O=C(CSc1ncc(S(=O)(=O)c2ccc(Br)cc2)c(=O)[nH]1)Nc1ccc2c(c1)OCCO2,15.7% (inactive),–
O=C1N=C(N2CCOCC2)S/C1=C\C=C/c1ccccc1,"0.869% [at 1.84 µM, scaled: vehicle 0%, 10 µM genistein 100%] (inactive)",–
Cc1ccc(NC(=O)N2CCC(O)(c3cccnc3)CC2)cc1,18% (inactive),–
Cc1ccc(C=O)cc1Cl,18.6% (inactive),–
Cn1c(=O)nc2n(-c3ccc(Br)cc3)c3cccc(Cl)c3cc-2c1=O,-11.7% (inactive),–
O=C(CSc1ccccc1)Nc1nnc(/C=C/c2ccccc2)s1,70.1% (inactive),–
COc1ccc(S(=O)(=O)NCc2cccn2Cc2cccc(C)c2)cc1Cl,9.1% (inactive),–
CC(=O)Nc1cccc(-c2cc(NC(C)=O)c3ncc(-c4ccccc4)n3c2)c1,-10.9% (inactive),–
O=C(Nc1ccc2nc(SCC(=O)N3CCc4ccccc43)sc2c1)c1ccccc1F,1.78% (inactive),–
CCCN(CCC)c1ccc(C(O)c2nnc(-c3ccccc3)o2)cc1 (stereo not given),24.9% (inactive),–
COc1ccc2c(c1)c(=O)c(C(=O)c1ccccc1)cn2CC(=O)Nc1ccc2c(c1)OCCO2,1.41% (inactive),–
COc1ccc(Cc2nc3ccc(C(=O)NCc4ccc(OC)cc4OC)cc3o2)cc1,-11.6% (inactive),–
Cc1c(NC(=O)Nc2cccc([N+](=O)[O-])c2)c(=O)n(-c2ccccc2)n1C,0% (inactive),–
Cc1nc(NC(=O)C2CCCCC2)sc1C,–,12.6 µM (active)
Cc1cccc(-c2nnc(SC(C)C(=O)Nc3ccccc3)n2C)c1 (stereo not given),117% (inactive),–
Cc1ccccc1CCNC(=O)C1CCN(c2nc3ccccc3nc2C(F)(F)F)CC1,11% (inactive),–
CCC(CC)c1nnc(NC(=O)C2=COCCO2)s1,–,10 µM (active)
CNc1ccc(-c2nc(-c3ccccc3C)no2)cc1[N+](=O)[O-],-0.0312% (inactive),–
COc1ccccc1N1CCN(c2ncnc3onc(-c4ccc(F)cc4)c23)CC1,-0.976% (inactive),–

Structure (SMILES),activation,Potency
O=C(Nc1ccccc1C(=O)N1CCCCC1)c1ccco1,6.82% (inactive),–
CC(C)CNC(=O)C(=O)Nc1ccc(N(C)C)cc1,–,2.24 µM (active)
COc1ccc(-c2[nH]c3c(c2-c2c(-n4cccc4)n(C)c(=O)n(C)c2=O)c(=O)n(C)c(=O)n3C)cc1,-3.01% (inactive),–
COc1ccc2c(c1)CCc1c(C(=O)N3CCc4ccccc4C3)noc1-2,28.8% (inactive),–
Cn1c(=O)c2sccc2n2c(CCC(=O)NCc3ccccc3Cl)nnc12,0.707% (inactive),–
CC(NC(=S)Nc1ccc(OC(F)F)cc1)c1ccc(F)cc1 (stereo not given),-27.5% (inactive),–
O=C(Nc1ccc2nc(SCCOc3ccccc3)sc2c1)c1ccco1,0% (inactive),–
Cc1ccc2c(c1)-c1c(cnn1CC(=O)Nc1ccccc1C#N)CO2,-22.3% (inactive),–
OC(c1nnc(-c2ccccc2)o1)c1cccs1 (stereo not given),–,11.2 µM (active)
O=C(CNC(=O)c1ccco1)NNC(=O)c1ccc(Br)cc1,-2.34% (inactive),–
CSc1cccc(NC(=O)CN2C(=O)CCc3cc(S(=O)(=O)N4CCCCC4)ccc32)c1,-12.1% (inactive),–
NC(=O)Nc1ccc(/C=C/c2ccnc3ccccc23)cc1,9.16% (inactive),–
Cc1nn(C(=O)c2c(F)cccc2F)c(C)c1S(=O)(=O)N1CCOCC1,3.27% (inactive),–
CN(CCOc1ccccc1)C(=O)c1cc(COc2c(F)cccc2F)on1,0% (inactive),–
CCc1ccc(CNC(=O)c2cc3cc4ccc(OC)cc4nc3o2)cc1,-7.1% (inactive),–
CN(C(=O)C1CCOC1)c1nnc(-c2cccnc2)s1 (stereo not given),-2.74% (inactive),–
CCOC(=O)C(Cc1ccccc1)NC(=O)CCc1c(C)nc2c(c(C)nn2-c2ccc(C)c(C)c2)c1C (stereo not given),1.84% (inactive),–
O=C(C1CC1)N1CCc2cc(Br)cc(S(=O)(=O)N3CCN(c4ccccc4F)CC3)c21,-3.63% (inactive),–
O=C(Nc1ccc(C(=O)NCc2ccccc2Cl)cc1)C1=CSCCO1,–,11.2 µM (active)
O=C(CSc1nc(=O)n(Cc2cccnc2)c2c1CCC2)Nc1ccc(F)cc1F,-12.5% (inactive),–
Cc1cccc(C(=O)OC(C)CN2CCN(C)CC2)c1 (stereo not given),–,8.91 µM (active)
O=C(NCCCc1ccccc1)C(=O)c1c[nH]c2ccccc12,61.3% (inactive),–

Structure (SMILES),activation,Potency
Cc1ccc(C(=O)NNC(=O)c2ccc3c(c2)OCCO3)cc1,–,6.31 µM (active)
CCS(=O)(=O)N1CCc2cc(C(=O)N3CCN(c4ccccc4OC)CC3)ccc21,-1.91% (inactive),–
CC1(C)CC(=O)c2cc(C(=O)NCc3ccccc3)c(=O)[nH]c2C1,0% (inactive),–
COc1ccc(COC(=O)c2n[nH]c3ccccc23)cc1F,–,14.1 µM (active)
CC(C)N(Cc1nnc(-c2ccc(Cl)cc2)o1)C(=O)C1=COCCO1,27% (inactive),–
COc1ccc(C2=NN(C(C)=O)C(c3ccccc3)C2)cc1 (stereo not given),–,11.2 µM (active)
O=C(CSc1n[nH]c(-c2cccs2)n1)N1CCCCC1,55.6% (inactive),–
CCN(CC(=O)NCCc1ccccc1)S(=O)(=O)c1ccc(C)cc1,-8.5% (inactive),–
CCOCCc1nn2c(=O)cc(COC(=O)CNC(=O)c3ccc(C(C)(C)C)cc3)nc2s1,6.51% (inactive),–
NS(=O)(=O)c1ccc(NC(=S)N2CCCC2)cc1,-14.7% (inactive),–
Cc1cnc(C(=O)OCC(=O)N2CCc3ccccc32)cn1,45.7% (inactive),–
O=C(CN1CCC(NC(=O)Nc2ccccc2)CC1)Nc1cccc([N+](=O)[O-])c1,-1.04% (inactive),–
CSc1nc2ccc(NC(=O)c3c(F)cccc3F)cc2s1,–,5.62 µM (active)
CCC(C)c1ccc(NC(=S)N2CCCC2)cc1 (stereo not given),–,12.6 µM (active)
CCC(=O)N1N=C(c2ccc(OC)cc2)CC1c1cn(-c2ccccc2)nc1-c1cccs1 (stereo not given),6.03% (inactive),–
CC(=O)c1cc(-c2ccccc2)n(CCC(=O)NC2CCCCCC2)c1C,-25.7% (inactive),–
CCc1nnc(NC(=O)CCC(=O)NCc2ccccc2OC)s1,0.553% (inactive),–
Clc1ccc(Cc2nnc(-c3cccs3)o2)cc1,–,11.2 µM (active)
COc1ccc(CCn2c3c(c(=O)[nH]c2=S)CN(C(C)C)CN3)cc1OC,-12.2% (inactive),–
Nc1nonc1C(=O)NCCc1ccccc1,4.5% (inactive),–
COc1ccc(N=C(C)c2sc3ccccc3c2O)cc1,–,5.01 µM (active)
